# About 79,000 compounds went through this panel and 15% of them were active in at least one assay; those are over-represented in the sample as a whole. A number with no mark means an inactive call. Cut-off read from the data, not from the text of the source: active = growth inhibition above about 70%; inactive = the rest.
# Assay: NCI Yeast Anticancer Drug Screen. Data for the sgs1 mgt1 strain (AID 161);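 note: 0% = growth of cultures given vehicle only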
# Details: S. cerevisiae sgs1 mgt1 strain, at 50.0 µM, active compounds read high
# Experimental: Growth inhibition of yeast strains with defined genetic alterations is measured as a screen for potential anti-cancer activity. Selected strains with alterations in DNA damage repair or cell cycle control were exposed to compounds and growth inhibition was measured relative to vehicle treated controls. The strain used in this assay is sgs1 mgt1
row,Structure (SMILES),growth inhibition
1,Cc1ccccc1N1CCN(CC(O)Cc2ccccc2)CC1 (stereo not given),12.1%
2,Cc1ccc(SCc2ccc(Cl)cc2)nn1,-1.65%
3,Cc1nc(N)nc2c1ncn2CCO,9.6%
4,CC(C)(C)/C(=N\O)c1ccccc1,-23.3%
5,C=CCOC(=O)Nc1cc(Cl)ccc1C,-8.5%
6,CN(C)c1ccc(S(=O)(=O)c2ccc3nc(N)nc(N)c3c2)cc1,5.45%
7,O=C(O)C1CC[N-]CC1.O=C(O)C1CC[N-]CC1.[NH2-].[NH2-].[Pt+4],2.2%
8,CC(=O)CC(=O)Nc1ccc(C)c(C)c1,10%
9,CCOC(=O)CC1c2ccc(O)cc2OC(=O)C1c1ccc(N)cc1 (stereo not given),-14.8%
10,CCCCC(C(=O)O)C(=O)O,-21.8%
11,COc1ccc(/C(Cl)=C(\C=O)c2cc(OC)c(OC)c(OC)c2)cc1OC,-5%
12,CCOP(=O)(OCC)/C(C#N)=C\c1ccc(N(C)C)cc1,10.2%
13,N#CCCOCCSCCC#N,-5.95%
14,Nc1ccc(N=Nc2ccc(N)cc2)cc1,-13.7%
15,O=C1C=C2CCC[C@H]3OC(=O)C[C@@]23CC1,35.3%
16,COc1ccc(C(=O)NC(=S)Nc2cccc([N+](=O)[O-])c2)cc1,35.5%
17,CN(C)CCC(=O)c1cccc(O)c1,-6.4%
18,Cc1cc2c(=O)cc(-c3ccncc3)oc2c(C(N)=O)c1C,-12%
19,CCOC(=O)C1C(c2ccc(N(C)C)cc2)c2cc3c(cc2OC1(C)N1CCCC1)OCO3 (stereo not given),-2.1%
20,Cc1nc2c(N3CCCCC3)ncnc2o1,-6.15%

row,Structure (SMILES),growth inhibition
1,CN(C)c1c2c(oc(=O)c1Cl)-c1ccccc1OCC2,-10.4%
2,COc1nn(C)c(=O)c2cccnc12,-3.1%
3,NC(CCCNc1nc(O)c(-c2ccccc2)c(=O)[nH]1)C(=O)O (stereo not given),-10.7%
4,O=C(N/N=C\c1ccc([N+](=O)[O-])cc1)Nc1cccc2ccccc12,-42.4%
5,O=c1cc(-c2ccc(F)cc2)oc2ccccc12,-9.05%
6,O=C(/C=C/c1cccs1)c1ccc(Cl)cc1,-9.45%
7,O=C(c1ccc(Br)cc1)C(C(c1ccccc1)N1CCOCC1)N1CCOCC1 (stereo not given),-9.6%
8,COc1cc(C2C(C(=O)NCc3ccccc3)=C(C)NC(C)=C2C(=O)NCc2ccccc2)ccc1O,-23.9%
9,O=C(CCCCC(=O)Nc1ccc2[nH]c3ccccc3c(=O)c2c1)Nc1ccc2[nH]c3ccccc3c(=O)c2c1,-3.1%
10,CCC(C)NC(=O)C(C)C (stereo not given),-2.9%
11,COc1ccc2[nH]c(-c3cccc(N(C)C)c3)cc(=O)c2c1,-12.5%
12,COc1ccccc1-n1c(NN)nc2ccc(Br)cc2c1=O,27.4%
13,CC1=CC2N(C=C1)C(c1cccc([N+](=O)[O-])c1)=NON2c1cc(C)ccn1 (stereo not given),6.85%
14,O=C(NC1c2ccccc2CCc2ccccc21)C(F)(F)F,14.5%
15,COC(=O)c1ccc(C(=O)OC)c2nc3cc(C)ccc3nc12,-16.2%
16,OC1C2CC3C(C2)C13 (stereo not given),2.25%
17,CC(=O)OCC1OC(OC(C)=O)C(NC(=O)c2ccc(Br)cc2)C(OC(C)=O)C1OC(C)=O (stereo not given),39.5%
18,CCCCCC(O)C(C)C (stereo not given),-8.65%
19,CSc1nc(COC(=O)NC(C)C)c(COC(=O)NC(C)C)n1Cc1ccccc1,1.35%
20,CCCCS/C=C\C(=O)OCC,-8.5%
